Most compounds without a hit are left out; they make up all but 19% or so of the library.
IL1B secr inh: qHTS for Inhibitors of Inflammasome Signaling: IL-1-beta AlphaLISA Primary Screen | activity change, % at 57.5 µM | hit rate 4.7% among 360,000 | AID 743279, 2014 | THP-1 LPS/ATP IL-1B secretion, AlphaLISA, 16 h; hits give low values; in the data active means activity change below about -50%; inconclusive means mostly about -30% to -49%
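THP-1 cells pretreated 1 hr with compounds (up to 57.5 uM final), then stimulated with LPS (250 ng/mL final) plus ATP (1.25 mM final); secreted IL-1B measured by AlphaLISA after 16 hr, decreased signal indicating inhibition.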
TDP1 cell CPT: qHTS for Inhibitors of human tyrosyl-DNA phosphodiesterase 1 (TDP1): qHTS in cells in presence of CPT | chicken DT40 Tdp1-/-;hTDP1 cells + 20 nM CPT, ATP luminescence, 48 h | Potency, µM (top dose mostly 46.2 µM), hits mostly inhibitors | hit rate 12% among 420,000 | AID 686979, 2013; further: nearly all actives have a fitted effect of over 55% in size
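Chicken DT40 Tdp1-/- cells stably complemented with human TDP1 were seeded at 400 cells/well in medium containing 20 nM camptothecin, exposed to pin-transferred compounds, and grown at 37 °C for at least 48 hr. Viability was read as ATP luminescence.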
TDP1 cell noCPT: qHTS for Inhibitors of human tyrosyl-DNA phosphodiesterase 1 (TDP1): qHTS in cells in absence of CPT. Potency, µM (titrated, usually from 46.2 µM), usual class: inhibitors. DT40 Tdp1-/- hTDP1 cells, no CPT, ATP luminescence, 48 h. hit rate 15% among 420,000; further: nearly all actives have a fitted effect of over 55% in size
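Chicken DT40 Tdp1-/- cells stably complemented with human TDP1 were seeded at 400 cells/well with DMSO in place of 20 nM camptothecin. After compound pinning, cells grew at least 48 hr at 37 °C; viability read by CellTiter-Glo luminescence.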
HT1080NT lethal: qHTS for induction of synthetic lethality in tumor cells producing 2HG: qHTS for the HT-1080-NT fibrosarcoma cell line. HT-1080-NT fibrosarcoma viability, CellTiter-Glo ATP luminescence, 48 h. Potency, µM (series often up to 46.1 µM), usual class: cytotoxic. hit rate 1.6% among 360,000;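 further: NT is the 2HG producing partner of a matched IDH1 knockdown line; nearly all actives have a fitted effect of over 55% in size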
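Viability of the 2HG-overproducing fibrosarcoma line after 48 hours of compound exposure at 37 degrees C was determined by luminescence with CellTiter-Glo, and concentration-effect curves were then fitted and categorized.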
HT1080 IDH1KD tx: qHTS for induction of synthetic lethality in tumor cells producing 2HG: qHTS for the HT-1080-IDH1KD cell line; HT-1080 IDH1 knockdown viability, ATP luminescence, 48 h; AID 686971, 2013; Potency, µM (highest dose often 46.1 µM), usual class: cytotoxic; hit rate 2% among 360,000
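HT-1080-IDH1KD cells (IDH1 knocked down), 750/well in RPMI with 5% FBS, treated with compound 48 h at 37 degrees C. Viability by CellTiter-Glo luminescence, normalised to DMSO and no-cell wells; concentration-response curves classed.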
A number is an active result; i = inactive; ? = inconclusive; nt = no result shown; [ ] = remark or other dose. Unless noted, the call rests on the fitted dose curve; in most records, active means well fitted curve in the direction sought with a large enough effect; inconclusive means small, poorly fitted or top-dose-only effect, or another doubt; inactive means no such curve, though single readings can be large; an effect the other way counts as inactive or inconclusive.

SMILES | IL1B secr inh | TDP1 cell CPT | TDP1 cell noCPT | HT1080NT lethal | HT1080 IDH1KD tx
COC(=O)c1ccc(-c2csc(NC(=O)c3c(C)noc3C)n2)cc1 | i | 16µM | 21µM | i | i
Cc1cc(NC(=O)CSc2nc3cc(Cl)ccc3o2)no1 | i | 4.61µM | 2.59µM | i | i
CN(Cc1ccccc1F)C(=O)c1ccc(NC(=O)CC2SC(N3CCCCC3)=NC2=O)cc1 (stereo not given) | i | ? | i | i | i
CCc1nn(C(C)C(=O)NCCN2CCN(c3cccc(C)c3C)CC2)c(=O)c2cc3occc3n12 (stereo not given) | ? | ? | 16.4µM | ? | ?
CCn1cc(CN2CCC(C(=O)Nc3ccc(Oc4cccnc4)cc3)CC2)c(C)n1 | i | ? | ? | i | i
CCN(CC)CC(=O)Nc1ccc2c(c1)Nc1ccccc1CC2 | i | ? | 15.8µM | 11.2µM | ?
CCc1ccc(OCC(=O)NNC(=S)NC(=O)C2CCCCC2)c(Br)c1 | i | ? | ? | i | i
CC(C)(C)OC(=O)C[C@@H]1C/C=C\C[C@@H](CC(=O)NCCO)C(=O)N2CCC[C@H]2COC1=O | i | i | i | i | i
O=C(O)C1CCN(S(=O)(=O)c2cccnc2)CC1 | i | i | i | i | i
Cc1ccc2c(c1)S/C(=C/c1ccc[n+](C)c1)N2CCO | ? | 3.3µM | 2.6µM | ? | ?
COc1ccc(Nc2oc(COc3ccc(OC)cc3)nc2C#N)cc1 | i | i | ? | i | i
N#Cc1cnn2c(-c3ccc(Cl)cc3Cl)ccnc12 | i | i | ? | i | i
COc1cccc(N(CC(=O)NCCSc2ccc(Cl)cc2)S(C)(=O)=O)c1 | i | i | i | i | i
Cc1cc(C)c(NC(=O)Cn2c(=O)n(CC(=O)NCCc3ccccc3)c(=O)c3ccccc32)c(C)c1 | nt | i | i | nt | nt
CCCN1C(=O)S/C(=C/c2ccc(N3CCOCC3)o2)C1=O | -91 | 26µM | 16µM | i | i
C=CCn1c(=S)[nH]c2sc3c(c2c1=O)CCC3 | i | ? | ? | 7.08µM | ?
CCOC(=O)/C(N=Nc1sc(C(=O)OC)c(C)c1C(=O)OCC)=C(\O)CCl | i | ? | 14.6µM | i | i
COc1ccc(S(=O)(=O)n2nc(-c3cc(OC)c(OC)c(OC)c3)cc2N)cc1OC | i | i | ? | i | i
CCCCC1Cc2[nH]c(=S)[nH]c(=O)c2C(c2ccc(C(C)C)cc2)O1 (stereo not given) | i | 16.4µM | 23.1µM | i | i
CCc1ccc(S(=O)(=O)Nc2cc3c(cc2C)n(C)c(=O)n3C)cc1 | i | 5.17µM | 2.91µM | 16.4µM | 14.6µM
COc1cc(OC)c2c(-c3cccc(-c4ccc(O)cc4)c3)cc(=O)oc2c1 | i | ? | 16µM | ? | ?
Cc1ccc2cc(/C=N/NC(=O)c3ccc(F)cc3)c(Cl)nc2c1 | i | i | i | i | i
O=C(Nc1ccccc1C(=O)O)c1cc(S(=O)(=O)N2CCOCC2)c(Br)s1 | i | i | i | i | i
Cc1nc2c(-c3ccccc3)c(C)nn2c(C)c1CCC(=O)NCc1ccccc1Cl | nt | i | ? | nt | nt
Cc1ccc(C)c(NC(=O)CSc2c(C)cnc3c2c(=O)n(C)c(=O)n3C)c1 | nt | i | i | nt | nt
SMILES | IL1B secr inh | TDP1 cell CPT | TDP1 cell noCPT | HT1080NT lethal | HT1080 IDH1KD tx
Cc1ccn2c(C(=O)N/N=C\c3cccs3)c(C)nc2c1 | i | i | i | i | i
CCCOc1cccc(C(=O)Nc2ccc3c(c2)OCCO3)c1 | i | i | 23µM | i | i
CCOC(=O)c1c(NC(=O)CCCOc2ccccc2C)sc2c1CCC(C)C2 (stereo not given) | nt | i | i | nt | nt
CC1=C(C)/C(=N\OS(=O)(=O)c2ccccc2)C=CC1=O | -121 | 0.56µM | 0.56µM | 7.1µM | 8.9µM
Cc1ccc(C)c(N2CCN(C(=O)CCC(=O)Nc3ccc4nc(N5CCCCC5)cc(C)c4c3)CC2)c1 | nt | 11.6µM | 11.6µM | nt | nt
CCOC(=O)COc1cccc2c(=O)n(CC(N)=O)ccc12 | -58 | i | i | i | i
O=C1[C@H](c2ccccc2)[C@@H](c2ccccc2)N1c1ccncc1 | i | 15µM | ? | i | i
O=C(CN1CCN(S(=O)(=O)N2CCCCC2)CC1)Nc1ccc(Br)cc1 | i | ? | 16µM | i | i
Cc1ccccc1Nc1nc(N)nc(CSc2n[nH]c(N)n2)n1 | i | i | i | i | i
CCOc1ccc(CCNC(=O)C2CCCN(S(=O)(=O)c3c(C)n[nH]c3C)C2)cc1OCC (stereo not given) | i | ? | 9.2µM | i | i
Cc1cccc(-n2c(=O)c3c4c(sc3n3c(C)nnc23)CCCC4)c1 | nt | ? | i | nt | nt
COc1ccc(CNC(=O)C2CCN(c3nnc(C)c4c(C)n(-c5ccc(C)cc5)nc34)CC2)cc1 | nt | ? | 16.4µM | nt | nt
CCSC1=C(C#N)C(c2ccc(Cl)cc2)C2=C(CCCC2=O)N1 (stereo not given) | i | 1.46µM | 1.46µM | ? | ?

Compound activity (PubChem BioAssay)
